# Results filed as inconclusive are left out. Where a call stands in place of a potency, no number is given. Values without a mark were called inactive. The source made the active and inactive calls. Calls come from the whole dose curve; as a rule, active = well fitted cell-killing curve with a large enough effect; inconclusive = small, poorly fitted or top-dose-only effect, or effect the other way; inactive = flat fitted curve, though single readings scatter.
# Experiments:
# Assay in all cases: Primary qHTS to identify gynecologic anti-cancer compounds using libraries of approved drugs and bioactive compounds (AID 1345084); note: nearly all actives have a fitted effect of over 55% in size
# C33A = conditions: Gynecologic cancer cell panel viability, ATPlite luminescence, 48 h; series mostly up to 57.5 µM
# Method in brief: (§1)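 Cells, 1,000 per well, plated 16 h, then exposed 48 h at 37 C to compounds. Viability by ATPlite luminescence after 15 min at room temperature.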
# CAOV3 = conditions: Gynecologic cancer cell panel viability, ATPlite luminescence, 48 h; series mostly up to 57.5 µM
# Method in brief: as §1
# CASKI = conditions: Gynecologic cancer cell panel viability, ATPlite luminescence, 48 h; series mostly up to 57.5 µM
# Method in brief: as §1
# Es-2 = conditions: Gynecologic cancer cell panel viability, ATPlite luminescence, 48 h; series mostly up to 57.5 µM
# Method in brief: as §1
# HeLa = conditions: Gynecologic cancer cell panel viability, ATPlite luminescence, 48 h; series mostly up to 57.5 µM
# Method in brief: as §1
# Hek293T = conditions: Gynecologic cancer cell panel viability, ATPlite luminescence, 48 h, control line for the selectivity index; series mostly up to 57.5 µM
# Method in brief: as §1
# JEG-3 = conditions: Gynecologic cancer cell panel viability, ATPlite luminescence, 48 h; series mostly up to 57.5 µM
# Method in brief: as §1
# OV90 = conditions: Gynecologic cancer cell panel viability, ATPlite luminescence, 48 h; series mostly up to 57.5 µM
# Method in brief: as §1
# PA-1 = conditions: Gynecologic cancer cell panel viability, ATPlite luminescence, 48 h; series mostly up to 57.5 µM
# Method in brief: as §1
# SKOV3 = conditions: Gynecologic cancer cell panel viability, ATPlite luminescence, 48 h; series mostly up to 57.5 µM
# Method in brief: as §1
# Tov-21-G = conditions: Gynecologic cancer cell panel viability, ATPlite luminescence, 48 h; series mostly up to 57.5 µM
# Method in brief: as §1
# Tov112D = conditions: Gynecologic cancer cell panel viability, ATPlite luminescence, 48 h; series mostly up to 57.5 µM
# Method in brief: as §1
# Potency is the fitted concentration of half-maximal effect.
smiles,measurement,setting,value
CN1CC[C@@H](c2c(O)cc(O)c3c(=O)cc(-c4ccc(C(F)(F)F)cc4Cl)oc23)[C@@H]1CO,Potency,C33A,inactive
same,Potency,CAOV3,inactive
same,Potency,CASKI,inactive
same,Potency,Es-2,inactive
same,Potency,HeLa,inactive
same,Potency,Hek293T,inactive
same,Potency,JEG-3,inactive
same,Potency,OV90,inactive
same,Potency,PA-1,inactive
same,Potency,SKOV3,inactive
same,Potency,Tov-21-G,inactive
same,Potency,Tov112D,inactive
O=C(O)C1=CO[C@@H](O[C@@H]2O[C@H](CO)[C@@H](O)[C@H](O)[C@H]2O)[C@@H]2C(CO)=CC[C@H]12,Potency,C33A,inactive
same,Potency,CAOV3,inactive
same,Potency,CASKI,inactive
same,Potency,Es-2,inactive
same,Potency,HeLa,inactive
same,Potency,Hek293T,inactive
same,Potency,JEG-3,inactive
same,Potency,OV90,inactive
same,Potency,PA-1,inactive
same,Potency,SKOV3,inactive
same,Potency,Tov-21-G,inactive
same,Potency,Tov112D,inactive
COc1ccc(-c2csc(NC(=O)[C@H]3CCCCN3S(=O)(=O)c3ccc(C)cc3)n2)cc1,Potency,C33A,inactive
same,Potency,CAOV3,inactive
same,Potency,CASKI,inactive
same,Potency,Es-2,inactive
same,Potency,HeLa,inactive
same,Potency,Hek293T,inactive
same,Potency,JEG-3,inactive
same,Potency,OV90,inactive
same,Potency,PA-1,inactive
same,Potency,SKOV3,inactive
same,Potency,Tov-21-G,inactive
same,Potency,Tov112D,inactive
COc1cc(C(C)C)c(Oc2cnc(N)nc2N)cc1I,Potency,C33A,inactive
same,Potency,CAOV3,inactive
same,Potency,CASKI,inactive
same,Potency,Es-2,inactive
same,Potency,HeLa,inactive
same,Potency,Hek293T,inactive
same,Potency,JEG-3,inactive
same,Potency,OV90,inactive
same,Potency,PA-1,inactive
same,Potency,SKOV3,inactive
same,Potency,Tov-21-G,inactive
same,Potency,Tov112D,inactive
Cc1onc(-c2ccccc2)c1C(=O)N1CCN(c2ccc([N+](=O)[O-])cc2Cl)CC1,Potency,C33A,inactive
same,Potency,CAOV3,inactive
same,Potency,CASKI,inactive
same,Potency,Es-2,inactive
same,Potency,HeLa,inactive
same,Potency,Hek293T,inactive
same,Potency,JEG-3,inactive
same,Potency,OV90,inactive
same,Potency,PA-1,inactive
same,Potency,SKOV3,inactive
same,Potency,Tov-21-G,inactive
same,Potency,Tov112D,inactive
CCC/C=C/C=C/C1CC(O)C2(O)C(=O)OCC12 (stereo not given),Potency,C33A,inactive
same,Potency,CAOV3,inactive
same,Potency,CASKI,inactive
same,Potency,Es-2,inactive
same,Potency,HeLa,inactive
same,Potency,Hek293T,inactive
same,Potency,JEG-3,inactive
same,Potency,OV90,inactive
same,Potency,PA-1,inactive
same,Potency,SKOV3,inactive
same,Potency,Tov-21-G,inactive
same,Potency,Tov112D,inactive
COc1ccc(-n2c(SCCCN3C(=O)c4cccc5cccc(c45)C3=O)nnc2-c2ccncc2)cc1,Potency,C33A,inactive
same,Potency,CAOV3,inactive
same,Potency,CASKI,inactive
same,Potency,Es-2,inactive
same,Potency,HeLa,inactive
same,Potency,Hek293T,inactive
same,Potency,JEG-3,inactive
same,Potency,OV90,inactive
same,Potency,PA-1,inactive
same,Potency,SKOV3,inactive
same,Potency,Tov-21-G,inactive
same,Potency,Tov112D,inactive
Cc1ccc(N2CCN(S(=O)(=O)N3CCCCC3)CC2)c(C)c1,Potency,C33A,inactive
same,Potency,CAOV3,inactive
same,Potency,CASKI,inactive
same,Potency,Es-2,inactive
same,Potency,HeLa,inactive
same,Potency,Hek293T,inactive
same,Potency,JEG-3,inactive
same,Potency,OV90,inactive
same,Potency,PA-1,inactive
same,Potency,SKOV3,inactive
same,Potency,Tov-21-G,inactive
same,Potency,Tov112D,inactive
CCNC(=O)N1CCCN(c2ccc(C(=O)NCCc3ccc(Cl)cc3Cl)cc2NC(=O)c2cccc(Cl)c2)CC1,Potency,C33A,inactive
same,Potency,CAOV3,inactive
same,Potency,CASKI,inactive
same,Potency,Es-2,inactive
same,Potency,HeLa,inactive
same,Potency,Hek293T,inactive
same,Potency,JEG-3,inactive
same,Potency,OV90,inactive
same,Potency,PA-1,inactive
same,Potency,SKOV3,1000 nM (active)
same,Potency,Tov-21-G,inactive
same,Potency,Tov112D,inactive
CC(=O)O[C@@H]1CC[C@@]2(C)C(CC[C@]3(C)C2[C@H](O)C=C2[C@H]4[C@@H](C)[C@H](C)CC[C@]4(C)CC[C@]23C)[C@@]1(C)C(=O)O (stereo not given in full),Potency,C33A,inactive
same,Potency,CAOV3,inactive
same,Potency,CASKI,inactive
same,Potency,Es-2,inactive
same,Potency,HeLa,inactive
same,Potency,Hek293T,inactive
same,Potency,JEG-3,inactive
same,Potency,OV90,inactive
same,Potency,PA-1,inactive
same,Potency,SKOV3,inactive
same,Potency,Tov-21-G,inactive
same,Potency,Tov112D,inactive
COC1CC(=O)C23C(=O)NC(CC(C)C)C2C(C)C(C)=CC3/C=C(\C)CCCC1O (stereo not given),Potency,C33A,inactive
same,Potency,CAOV3,inactive
same,Potency,CASKI,inactive
same,Potency,Es-2,inactive
same,Potency,HeLa,inactive
same,Potency,Hek293T,inactive
same,Potency,JEG-3,inactive
same,Potency,OV90,inactive
same,Potency,PA-1,inactive
same,Potency,SKOV3,inactive
same,Potency,Tov-21-G,inactive
same,Potency,Tov112D,inactive
O=C(Nc1ccccc1Br)NC1CCN(c2ccc(C(F)(F)F)cn2)C1 (stereo not given),Potency,C33A,inactive
same,Potency,CAOV3,inactive
same,Potency,CASKI,inactive
same,Potency,Es-2,inactive
same,Potency,HeLa,inactive
same,Potency,Hek293T,inactive
same,Potency,JEG-3,inactive
same,Potency,OV90,inactive
same,Potency,PA-1,inactive
same,Potency,SKOV3,inactive
same,Potency,Tov-21-G,inactive
same,Potency,Tov112D,inactive
CC(C)NC(=O)N1CC[C@H](N=C2Nc3cc(F)ccc3N(CC(F)F)c3ccc(Cl)cc32)C1,"activity change, negative = cytotoxicity",C33A,7.02% [at 11.6 µM]
same,"activity change, negative = cytotoxicity",CAOV3,-26.1% [at 11.6 µM]
same,"activity change, negative = cytotoxicity",CASKI,-4.9% [at 11.6 µM]
same,"activity change, negative = cytotoxicity",Es-2,5.14% [at 11.6 µM]
same,"activity change, negative = cytotoxicity",HeLa,-4.91% [at 11.6 µM]
same,"activity change, negative = cytotoxicity",Hek293T,1.3% [at 11.6 µM]
same,"activity change, negative = cytotoxicity",JEG-3,13.8% [at 11.6 µM]
same,"activity change, negative = cytotoxicity",OV90,1.89% [at 11.6 µM]
same,"activity change, negative = cytotoxicity",PA-1,-24.1% [at 11.6 µM]
same,"activity change, negative = cytotoxicity",SKOV3,18.3% [at 11.6 µM]
same,"activity change, negative = cytotoxicity",Tov-21-G,-31.2% [at 11.6 µM]
same,"activity change, negative = cytotoxicity",Tov112D,-4.53% [at 11.6 µM]
C=C1C(=O)OC2C3=C(C)C(=O)CC3C(C)CC(O)C12 (stereo not given),Potency,C33A,inactive
same,Potency,CAOV3,inactive
same,Potency,CASKI,inactive
same,Potency,Es-2,inactive
same,Potency,HeLa,inactive
same,Potency,Hek293T,inactive
same,Potency,JEG-3,inactive
same,Potency,OV90,inactive
same,Potency,PA-1,inactive
same,Potency,SKOV3,inactive
same,Potency,Tov-21-G,inactive
same,Potency,Tov112D,inactive
O=[N+]([O-])c1cn2c(n1)OC[C@@H](OCc1ccc(-c3ccc(OC(F)(F)F)cc3)nc1)C2,Potency,C33A,inactive
same,Potency,CAOV3,inactive
same,Potency,CASKI,inactive
same,Potency,Es-2,inactive
same,Potency,HeLa,inactive
same,Potency,Hek293T,inactive
same,Potency,JEG-3,inactive
same,Potency,OV90,inactive
same,Potency,PA-1,inactive
same,Potency,SKOV3,inactive
same,Potency,Tov-21-G,inactive
same,Potency,Tov112D,inactive
